These results are taken from PubChem BioAssay (NCI).

This is part of a sample that, as a whole, favours compounds with a hit. Of some 79,000 tested, about 15% had one in any assay. Unmarked numbers belong to inactive results. Active and inactive are the calls of the source. No stated cut-off is given here; in the data, active means growth inhibition above about 70%; inactive means the rest.

Assay [1] is described as follows: NCI Yeast Anticancer Drug Screen. Data for the rad50 strain (AID 155).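 Further: 0% = growth of vehicle-only cultures of the same strain.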 As to conditions: S. cerevisiae rad50 strain growth inhibition, stronger effect = higher value. Put shortly: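 Inhibition values express reduced yeast growth in compound-treated cultures relative to vehicle-treated controls.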
Assay [2] can be described thus: NCI Yeast Anticancer Drug Screen. Data for the mec2-1 strain (AID 157). As to conditions: S. cerevisiae mec2-1 strain, stronger effect = higher value. The method, boiled down: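 Each compound was tested on mec2-1 yeast, a strain altered in DNA damage repair or cell cycle control. Growth inhibition is reported relative to vehicle.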
Assay [3] can be described thus: NCI Yeast Anticancer Drug Screen. Data for the sgs1 mgt1 strain (AID 161).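 Further: 0% = growth of cultures given vehicle only.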 As to conditions: S. cerevisiae sgs1 mgt1 strain, stronger effect = higher value. Put shortly: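 Inhibition of yeast growth, normalised to vehicle-treated controls, is reported for a strain bearing genetic alterations in DNA damage repair.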
Assay [4] in a line: NCI Yeast Anticancer Drug Screen. Data for the cln2 rad14 strain (AID 165).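 Further: 0% = growth equal to vehicle treated cultures.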 As to conditions: S. cerevisiae cln2 rad14 strain, stronger effect = higher value. Put shortly:
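Test compounds were added to cln2 rad14 yeast cultures; inhibition of growth was then determined by comparison with vehicle treatment.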

The nature of assay [5]: NCI Yeast Anticancer Drug Screen. Data for the bub3 strain (AID 167). As to conditions: S. cerevisiae bub3 mutant strain, stronger effect = higher value. Put shortly: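 Steps: expose the mutant yeast strain to compound; grow alongside vehicle-treated cultures; measure growth; express inhibition against the vehicle cultures.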
Assay [6] is described as follows: NCI Yeast Anticancer Drug Screen. Data for the mlh1 rad18 strain (AID 175). To be noted: S. cerevisiae mlh1 rad18 strain growth inhibition, stronger effect = higher value. Put shortly:
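Inhibition values reflect reduced growth of mutant yeast versus vehicle-treated controls following compound exposure; the mutations affect DNA damage repair.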

Where [7] appears, read: at 5.0 µM (retest, dose inferred, filed as 0.5).
[8] abbreviates: at 50.0 µM (retest, dose inferred, filed as 5.0).

Take `COCCCNC(=S)N/N=C/c1cc(Cl)cc(Cl)c1O`: the growth inhibition in assay [1] (setting [7]) is 21%; in assay [1] (setting [8]), 75% (active); in assay [1] (at 50.0 µM) it was 92.5% (active); in assay [2] (setting [7]), 15%; in assay [2] (setting [8]) it was 81% (active); in assay [2] (at 50.0 µM), 89.3% (active). Further, the growth inhibition in assay [3] (setting [7]) was 27%; in assay [3] (setting [8]), 94% (active); in assay [3] (at 50.0 µM) it was 93.6% (active); in assay [4] (setting [7]) it was 10%; in assay [4] (setting [8]), 77% (active); in assay [4] (at 50.0 µM), 48.7%. In addition, the growth inhibition in assay [5] (setting [7]) is 4%; in assay [5] (setting [8]), 83% (active); in assay [5] (at 50.0 µM) it was 80.7% (active); in assay [6] (setting [7]), 13%; in assay [6] (setting [8]), 93% (active); in assay [6] (at 50.0 µM), 85.2% (active).
`CNC(=N)c1ccc(NC(=N)c2ccc(NC(=O)c3ccc(C(=O)Nc4ccc(C(=N)Nc5ccc(C(=N)NC)cc5)cc4)cc3)cc2)cc1`: the growth inhibition was 74% (active) in assay [1] (setting [7]); 54% in assay [1] (setting [8]); 70.2% (active) in assay [1] (at 50.0 µM); 81% (active) in assay [2] (setting [7]); 57% in assay [2] (setting [8]); 51% in assay [2] (at 50.0 µM). For the same molecule, the growth inhibition is 52% in assay [3] (setting [7]); 61% in assay [3] (setting [8]); 53.8% in assay [3] (at 50.0 µM); 47% in assay [4] (setting [7]); 42% in assay [4] (setting [8]); 11.7% in assay [4] (at 50.0 µM). Further, the growth inhibition in assay [5] (setting [7]) was 79% (active); in assay [5] (setting [8]) it was 74% (active); in assay [5] (at 50.0 µM) it was 46.6%; in assay [6] (setting [7]), 87% (active); in assay [6] (setting [8]), 69%; in assay [6] (at 50.0 µM), 87.5% (active).
As for `CC(C)N(CN1C(=O)N/C(=C/c2cccc(/C=C3/NC(=O)N(CN(C(C)C)C(C)C)C3=O)c2)C1=O)C(C)C`, the growth inhibition in assay [1] (setting [7]) is 7%; in assay [1] (setting [8]), 8%; in assay [1] (at 50.0 µM), 21%; in assay [2] (setting [7]) it was -15%; in assay [2] (setting [8]), -11%; in assay [2] (at 50.0 µM), 2.95%. Also, the growth inhibition in assay [3] (setting [7]) is -1%; in assay [3] (setting [8]), 3%; in assay [3] (at 50.0 µM), -2.5%; in assay [4] (setting [7]) it was -19%; in assay [4] (setting [8]), -15%; in assay [4] (at 50.0 µM) it was 63.4%. For the same molecule, the growth inhibition in assay [5] (setting [7]) was 12%; in assay [5] (setting [8]) it was 30%; in assay [5] (at 50.0 µM), 17.6%; in assay [6] (setting [7]), 7%; in assay [6] (setting [8]), 8%; in assay [6] (at 50.0 µM), -4.65%.
Consider `CN1C(=O)C2N(C(=O)C1(C)S)c1ccccc1C2(C)C` (stereo not drawn), for which the growth inhibition was -5% in assay [1] (setting [7]); 37% in assay [1] (setting [8]); 47.7% in assay [1] (at 50.0 µM); -4% in assay [2] (setting [7]); 29% in assay [2] (setting [8]); 32.5% in assay [2] (at 50.0 µM). Also, the growth inhibition is -3% in assay [3] (setting [7]); 41% in assay [3] (setting [8]); 15.7% in assay [3] (at 50.0 µM); -14% in assay [4] (setting [7]); 49% in assay [4] (setting [8]); -17.6% in assay [4] (at 50.0 µM). Also, the growth inhibition in assay [5] (setting [7]) is -4%; in assay [5] (setting [8]), 25%; in assay [5] (at 50.0 µM) it was 10.3%; in assay [6] (setting [7]), -1%; in assay [6] (setting [8]), 32%; in assay [6] (at 50.0 µM), 24.8%.
Take `O=C(Nc1cccc(Br)c1)Oc1ccc(Cl)c2cccnc12`: the growth inhibition in assay [1] (setting [7]) was 38%; in assay [1] (setting [8]), 98% (active); in assay [1] (at 50.0 µM) it was 89% (active); in assay [2] (setting [7]), 4%; in assay [2] (setting [8]), 99% (active); in assay [2] (at 50.0 µM) it was 91.1% (active). In addition, the growth inhibition is 7% in assay [3] (setting [7]); 99% (active) in assay [3] (setting [8]); 91.7% (active) in assay [3] (at 50.0 µM); 4% in assay [4] (setting [7]); 97% (active) in assay [4] (setting [8]); 89% (active) in assay [4] (at 50.0 µM). In addition, the growth inhibition is -7% in assay [5] (setting [7]); 98% (active) in assay [5] (setting [8]); 89.9% (active) in assay [5] (at 50.0 µM); 16% in assay [6] (setting [7]); 98% (active) in assay [6] (setting [8]); 90.8% (active) in assay [6] (at 50.0 µM).
Turning to `CCCCC(=O)N/N=C/c1ccc([N+](=O)[O-])s1`, the growth inhibition in assay [1] (setting [7]) is 9%; in assay [1] (setting [8]), 93% (active); in assay [1] (at 50.0 µM), 97% (active); in assay [2] (setting [7]) it was 7%; in assay [2] (setting [8]), 94% (active); in assay [2] (at 50.0 µM) it was 96% (active). The growth inhibition in assay [3] (setting [7]) was 8%; in assay [3] (setting [8]), 95% (active); in assay [3] (at 50.0 µM) it was 94.5% (active); in assay [4] (setting [7]), 1%; in assay [4] (setting [8]) it was 38%; in assay [4] (at 50.0 µM) it was 90.8% (active). Also, the growth inhibition in assay [5] (setting [7]) is -2%; in assay [5] (setting [8]) it was 94% (active); in assay [5] (at 50.0 µM), 95.7% (active); in assay [6] (setting [7]), 7%; in assay [6] (setting [8]) it was 97% (active); in assay [6] (at 50.0 µM) it was 97% (active).
